Calls of active or inactive are those of the source.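 How the source made its calls: active means compounds whose cell count with miR-34 switched on is under 0.7 times the count with it off; inactive means the rest.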

A short description of the experiment: viability loss with induced miR-34 in A549 – imaging, A549 dox-inducible miR-34, nuclei and caspase counts, primary screen (AID 1347080). Further: test concentration not given here. The settings on record: A549 miR-34 inducible, Hoechst nuclei count, 48 h.
Setting [1] is: stronger effect = lower value, cell number ratio, induced over uninduced.
[2] abbreviates: measured here: relative caspase fold change +Dox/-Dox.
The mark [3] stands for this setting: measured here: total cells with miR-34 induction, stronger effect = lower value.
[4] abbreviates: measured here: total cells without miR-34 induction.

In the case of `CCCCC[C@@H](O)/C=C/[C@H]1[C@H](O)CC(=O)[C@@H]1CCCCCCC(=O)O`, the fold change under setting [1] is 0.974 (inactive) and the fold change under setting [2] came to 1.39. The cell count is, setting by setting: under setting [3], 5460; under setting [4], 5600.

For `CCCCC(C)(C)[C@H](O)/C=C/[C@@H]1[C@@H](C/C=C\CCCC(=O)O)[C@H](O)C[C@H]1O`, the fold change is 0.901 (inactive) under setting [1] and 1.73 under setting [2]. Further, the cell count is, setting by setting: under setting [3], 5660; under setting [4], 6290.

Turning to `CCCCC[C@H](O)/C=C/[C@@H]1C(C/C=C\CCCCN(C)C)[C@@H](O)C[C@H]1O` (stereo not given in full), the fold change is 0.95 (inactive) under setting [1] and 1.02 under setting [2]. This compound also registered a cell count under setting [3] of 5640 and a cell count under setting [4] of 5940.

On to `CCCCC[C@H](O)/C=C/[C@H]1C(=O)C[C@H](O)[C@@H]1CCCCCCC(=O)O`, for which the fold change is 0.92 (inactive) under setting [1] and 0.486 under setting [2]. Moreover, the cell count by setting is: under setting [3], 4900; under setting [4], 5320.

Regarding `CC#CCC(C)C(=O)/C=C/[C@@H]1[C@H]2C/C(=C/CCCC(=O)O)C[C@H]2C[C@H]1O` (stereo not given in full), the fold change under setting [1] was 0.968 (inactive) and the fold change under setting [2] was 3.57. Further, the cell count reads like this: under setting [3], 5500; under setting [4], 5680.

Turning to `O=C(O)CCC/C=C\C[C@@H]1[C@@H](CC[C@@H](O)CCc2cccc(C(F)(F)F)c2)[C@H](O)C[C@@H]1O`, the fold change runs as follows: under setting [1], 0.926 (inactive); under setting [2], 1.34. Moreover, the cell count is, setting by setting: under setting [3], 6330; under setting [4], 6830.

Turning to `O=c1[nH]cc(CO)c(=O)[nH]1`, the fold change under setting [1] is 1.01 (inactive) and the fold change under setting [2] came to 1.05. The same compound returned a cell count under setting [3] of 5770 and a cell count under setting [4] of 5720.

Turning to `CCCCC[C@H](O)CC[C@@H]1[C@@H](CCCCCCC(=O)O)[C@@H](O)C[C@H]1O`, the fold change under setting [1] is 0.832 (inactive) and the fold change under setting [2] turned out to be 1.1. Further, the cell count was determined as 6210 under setting [3] and 7460 under setting [4].

Take `COc1ccc2c(c1)c(CC(=O)NCCc1ccccc1)c(C)n2C(=O)c1ccc(Cl)cc1`: the fold change reads like this: under setting [1], 1.02 (inactive); under setting [2], 0.638. Moreover, the cell count by setting is: under setting [3], 6040; under setting [4], 5920.

Consider `CCCCC[C@H](O)/C=C/[C@@H]1[C@@H](C/C=C\CCCC(=O)N(C)C)[C@@H](O)C[C@H]1O`, for which the fold change under setting [1] was 0.94 (inactive) and the fold change under setting [2] was found to be 1.13. The cell count by setting is: under setting [3], 5150; under setting [4], 5480.

In the case of `CCCCC[C@H](O)/C=C/[C@@H]1[C@@H](C/C=C\CCCCO)[C@@H](O)C[C@H]1O`, the fold change under setting [1] is 0.871 (inactive) and the fold change under setting [2] was determined as 1.35. Also, the cell count runs as follows: under setting [3], 5490; under setting [4], 6300.

In the case of `O=C(O)CCC/C=C\C[C@@H]1[C@@H](/C=C/C(F)(F)COc2ccccc2)[C@H](O)C[C@@H]1O`, the fold change is, setting by setting: under setting [1], 1.03 (inactive); under setting [2], 1.05. The cell count by setting is: under setting [3], 5600; under setting [4], 5440.

Consider `CCNC(=O)CCC/C=C\C[C@@H]1[C@@H](CC[C@@H](O)CCc2ccccc2)[C@H](O)C[C@@H]1O`, for which the fold change runs as follows: under setting [1], 0.901 (inactive); under setting [2], 1.65. The compound also came in with a cell count under setting [3] of 5780 and a cell count under setting [4] of 6420.

On to `CCCCCCCC/C=C\CCCCCCCCOCCOP(=O)([O-])OCC[N+](C)(C)C`, for which the fold change is 0.927 (inactive) under setting [1] and 0.887 under setting [2]. Besides, the cell count runs as follows: under setting [3], 5510; under setting [4], 5950.

Take `N[C@@H](CSCCB(O)O)C(=O)O`: the fold change under setting [1] is 1.01 (inactive) and the fold change under setting [2] turned out to be 1.73. The cell count reads like this: under setting [3], 6340; under setting [4], 6260.

Regarding `O=C1OC(O)C(c2cc3ccccc3s2)=C1Br` (stereo not given), the fold change is 0.915 (inactive) under setting [1] and 0.534 under setting [2]. In addition, the cell count under setting [3] worked out at 5180 and the cell count under setting [4] is 5660.

As for `CC(C)(C)OC(=O)N1CCC(OCc2nc(-c3ccncc3)no2)CC1`, the fold change by setting is: under setting [1], 1.03 (inactive); under setting [2], 0.58. Moreover, the cell count is, setting by setting: under setting [3], 5600; under setting [4], 5430.

With `CCCCC/C=C\C/C=C\C/C=C\CCCC/C=C\CCC(=O)O`, the fold change is 0.938 (inactive) under setting [1] and 0.754 under setting [2]. The compound also returned a cell count under setting [3] of 5780 and a cell count under setting [4] of 6170.

As for `C=C1C(=O)O[C@H](CCCCCCCC)[C@H]1C(=O)O`, the fold change is 1.04 (inactive) under setting [1] and 0.706 under setting [2]. The cell count reads like this: under setting [3], 6150; under setting [4], 5890.

Take `CCCCC/C=C\C/C=C\CC/C=C\CCCC(=O)OC`: the fold change reads like this: under setting [1], 0.951 (inactive); under setting [2], 0.414. Also, the cell count reads like this: under setting [3], 6030; under setting [4], 6340.

Turning to `O=C(CCCC[C@@H]1SC[C@@H]2NC(=O)N[C@@H]21)NCCCC[C@H](NC(=O)CCN1C(=O)C=CC1=O)C(=O)O`, the fold change under setting [1] was 0.911 (inactive) and the fold change under setting [2] is 0.469. The compound further yielded a cell count under setting [3] of 5380 and a cell count under setting [4] of 5910.

`CCCCCCCCCCCCCCCC(=O)OC[C@@H](O)COP(=O)(O)O`: the fold change under setting [1] is 0.985 (inactive) and the fold change under setting [2] amounted to 0.427. Also, the cell count by setting is: under setting [3], 5760; under setting [4], 5850.

Consider `CCCCCCCC/C=C\CCCCCCCC(=O)OCC`, for which the fold change is, setting by setting: under setting [1], 1 (inactive); under setting [2], 0.399. Also, the cell count under setting [3] is 5610 and the cell count under setting [4] amounted to 5590.

For `CCCCCCCCCCCCCCCCOC[C@H](COP(=O)([O-])OCC[N+]1(C)CCCC1)OC(C)=O`, the fold change runs as follows: under setting [1], 0.82 (inactive); under setting [2], 1.31. Besides, the cell count by setting is: under setting [3], 5250; under setting [4], 6400.

On to `CCCCCC(=O)CC[C@@H]1[C@@H](C/C=C\CCCC(=O)OC(C)C)[C@@H](O)C[C@H]1O`, for which the fold change reads like this: under setting [1], 0.977 (inactive); under setting [2], 1.56. In addition, the cell count amounted to 6190 under setting [3] and 6330 under setting [4].

As for `CC/C=C\C/C=C\C/C=C\C/C=C\CCCCC(=O)OCC`, the fold change runs as follows: under setting [1], 1.03 (inactive); under setting [2], 1.28. Further, the cell count by setting is: under setting [3], 5830; under setting [4], 5650.

As for `O=C1OC2(c3ccc(O)cc3Oc3cc(OS(=O)(=O)c4c(F)c(F)c(F)c(F)c4F)ccc32)c2ccccc21` (stereo not given), the fold change is 1.09 (inactive) under setting [1] and 0.755 under setting [2]. For the same compound, the cell count under setting [3] came to 6600 and the cell count under setting [4] worked out at 6070.

`CC(C)=CCC/C(C)=C/CC/C(C)=C/CC[C@]1(C)CCc2c(C)c(O)c(C)c(C)c2O1`: the fold change is, setting by setting: under setting [1], 0.928 (inactive); under setting [2], 0.656. Further, the cell count amounted to 5490 under setting [3] and 5920 under setting [4].

Turning to `C=C1C[C@@H](O)[C@H](/C=C/[C@@H](O)CCCCC)[C@H]1C/C=C\CCCC(=O)O`, the fold change was 0.899 (inactive) under setting [1] and 1.24 under setting [2]. Also, the cell count by setting is: under setting [3], 5620; under setting [4], 6250.

As for `O=C(O)CCC/C=C\C[C@@H]1[C@@H](/C=C/C(=O)CCc2ccccc2)[C@H](O)C[C@@H]1O`, the fold change reads like this: under setting [1], 0.902 (inactive); under setting [2], 1.59. For the same compound, the cell count reads like this: under setting [3], 5390; under setting [4], 5980.

The record behind these values is PubChem BioAssay.
